# Source: paper PMC7862700, “An all-to-all approach to the identification of sequence-specific readers for epigenetic DNA modifications on cytosine”
# How the values were obtained:
# Experiment in all cases: DAPPL (digital affinity profiling via proximity ligation, sequencing); 10 mM Tris-HCl pH 7.5, 50 mM NaCl, 1 mM DTT, 4% glycerol, room temperature, 30 min; GST-TFs on glutathione beads, 16-mer random dsDNA library, 0.1% formaldehyde crosslink after washing; high values mean tight binding
# [1] = target: T1, FEV (Homo sapiens, UniProt Q99581 1-238); details: protein: recombinant; tags: N-terminal GST; dsDNA, one strand shown
# T1 sequence: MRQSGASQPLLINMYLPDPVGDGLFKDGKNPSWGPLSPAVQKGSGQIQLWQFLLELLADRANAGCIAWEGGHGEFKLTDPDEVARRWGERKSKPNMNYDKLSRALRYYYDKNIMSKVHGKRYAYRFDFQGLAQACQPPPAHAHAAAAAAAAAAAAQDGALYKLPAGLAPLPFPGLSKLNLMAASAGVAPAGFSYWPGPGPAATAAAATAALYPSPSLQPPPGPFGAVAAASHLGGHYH
# Procedure, shortened: (§1)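 Pools were built from human transcription factors expressed in yeast as GST fusions, captured on glutathione beads and DNA-barcoded, along with a tag-only sample. Incubation with 200 nmole of a 16-mer random double-stranded DNA library lasted 30 min at room temperature in Tris/NaCl/DTT/glycerol buffer, and was followed by washing, 0.1% formaldehyde crosslinking, proximity ligation, PCR amplification and Illumina NextSeq500 sequencing. Binding signal is the quotient of each hexamer's read frequency for a factor and its frequency for the tag-only sample.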
# [2] = target: ETV5 (Homo sapiens, UniProt P41161 1-510); details: protein: recombinant; tags: N-terminal GST; dsDNA, one strand shown
# Chain of ETV5 (P41161 whole entry): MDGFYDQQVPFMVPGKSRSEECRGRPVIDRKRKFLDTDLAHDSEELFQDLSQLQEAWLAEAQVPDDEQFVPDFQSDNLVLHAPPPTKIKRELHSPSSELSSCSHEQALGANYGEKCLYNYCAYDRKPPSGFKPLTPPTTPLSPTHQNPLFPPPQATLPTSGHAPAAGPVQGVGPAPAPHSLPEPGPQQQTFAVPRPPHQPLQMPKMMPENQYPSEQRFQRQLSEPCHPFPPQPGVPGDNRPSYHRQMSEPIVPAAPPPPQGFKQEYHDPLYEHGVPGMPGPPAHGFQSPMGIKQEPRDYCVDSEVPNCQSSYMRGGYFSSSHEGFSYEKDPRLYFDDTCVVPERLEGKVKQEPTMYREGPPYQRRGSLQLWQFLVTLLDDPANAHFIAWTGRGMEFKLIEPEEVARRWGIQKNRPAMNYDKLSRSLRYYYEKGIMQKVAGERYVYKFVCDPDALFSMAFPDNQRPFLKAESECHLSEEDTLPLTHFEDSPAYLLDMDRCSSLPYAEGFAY
# Procedure, shortened: as §1
# [3] = target: HSF1 (Homo sapiens, UniProt Q00613 1-529); details: protein: recombinant; tags: N-terminal GST; chain copies: 3; dsDNA, one strand shown
# Chain of HSF1 (Q00613 whole entry): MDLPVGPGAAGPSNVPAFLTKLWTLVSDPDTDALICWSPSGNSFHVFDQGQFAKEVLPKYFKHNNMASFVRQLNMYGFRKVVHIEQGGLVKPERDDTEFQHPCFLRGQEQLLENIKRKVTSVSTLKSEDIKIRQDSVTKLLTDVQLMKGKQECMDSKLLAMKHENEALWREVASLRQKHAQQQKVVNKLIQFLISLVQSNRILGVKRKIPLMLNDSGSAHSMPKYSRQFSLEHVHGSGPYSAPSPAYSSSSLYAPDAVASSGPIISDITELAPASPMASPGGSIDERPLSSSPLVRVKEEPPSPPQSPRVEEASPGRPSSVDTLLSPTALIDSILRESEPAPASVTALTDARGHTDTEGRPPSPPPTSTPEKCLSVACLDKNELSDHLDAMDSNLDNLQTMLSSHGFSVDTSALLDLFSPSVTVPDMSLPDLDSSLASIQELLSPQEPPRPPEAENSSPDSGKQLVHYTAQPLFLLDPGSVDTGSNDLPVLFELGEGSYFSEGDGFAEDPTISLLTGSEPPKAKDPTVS
# Procedure, shortened: as §1
# [4] = target: T2, SPIC (Homo sapiens, UniProt Q8N5J4 1-248); details: protein: recombinant; tags: N-terminal GST; dsDNA, one strand shown
# T2 sequence: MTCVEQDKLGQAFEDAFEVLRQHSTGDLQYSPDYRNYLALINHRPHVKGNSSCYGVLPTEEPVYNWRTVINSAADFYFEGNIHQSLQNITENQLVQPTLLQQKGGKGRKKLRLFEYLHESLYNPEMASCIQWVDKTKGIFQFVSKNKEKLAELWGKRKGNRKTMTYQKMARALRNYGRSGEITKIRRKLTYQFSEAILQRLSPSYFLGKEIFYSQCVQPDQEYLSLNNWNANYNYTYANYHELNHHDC
# Procedure, shortened: as §1
# [5] = target: ELF4 (Homo sapiens, UniProt Q99607 1-663); details: protein: recombinant; tags: N-terminal GST; dsDNA, one strand shown
# Chain of ELF4 (Q99607 whole entry): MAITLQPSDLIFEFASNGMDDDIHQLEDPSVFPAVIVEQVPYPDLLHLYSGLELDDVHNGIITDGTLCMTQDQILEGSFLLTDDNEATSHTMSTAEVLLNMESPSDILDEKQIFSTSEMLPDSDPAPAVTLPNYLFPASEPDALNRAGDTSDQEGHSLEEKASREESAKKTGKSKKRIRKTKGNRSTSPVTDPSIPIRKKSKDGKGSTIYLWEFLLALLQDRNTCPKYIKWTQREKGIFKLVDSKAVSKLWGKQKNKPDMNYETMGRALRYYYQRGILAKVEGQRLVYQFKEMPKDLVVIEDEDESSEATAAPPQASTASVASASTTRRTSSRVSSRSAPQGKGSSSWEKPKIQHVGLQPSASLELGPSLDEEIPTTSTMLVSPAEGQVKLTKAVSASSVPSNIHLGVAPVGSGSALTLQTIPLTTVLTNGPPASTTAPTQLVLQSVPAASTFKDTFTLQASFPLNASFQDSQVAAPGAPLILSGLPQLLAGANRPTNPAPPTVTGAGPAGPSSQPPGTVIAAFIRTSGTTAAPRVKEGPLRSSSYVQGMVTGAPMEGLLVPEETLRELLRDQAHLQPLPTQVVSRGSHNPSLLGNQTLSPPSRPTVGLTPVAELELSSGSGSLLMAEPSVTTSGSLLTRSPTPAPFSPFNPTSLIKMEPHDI
# Procedure, shortened: as §1
# [6] = target: T3, ELK4 (Homo sapiens, UniProt P28324-2 1-405); details: protein: recombinant; tags: N-terminal GST; dsDNA, one strand shown
# T3 sequence: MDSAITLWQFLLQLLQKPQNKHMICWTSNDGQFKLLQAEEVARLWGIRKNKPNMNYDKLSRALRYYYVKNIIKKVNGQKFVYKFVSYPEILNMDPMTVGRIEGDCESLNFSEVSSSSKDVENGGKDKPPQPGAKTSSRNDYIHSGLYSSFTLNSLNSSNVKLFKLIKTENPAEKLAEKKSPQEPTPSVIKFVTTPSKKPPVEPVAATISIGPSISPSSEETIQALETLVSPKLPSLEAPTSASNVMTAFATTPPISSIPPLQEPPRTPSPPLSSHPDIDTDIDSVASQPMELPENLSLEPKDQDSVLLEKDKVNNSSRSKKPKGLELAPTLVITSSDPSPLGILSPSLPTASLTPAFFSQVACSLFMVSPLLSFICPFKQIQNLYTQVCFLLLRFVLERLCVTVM
# Procedure, shortened: as §1
# [7] = target: T4, ETV2 (Homo sapiens, UniProt O00321 1-342); details: protein: recombinant; tags: N-terminal GST; dsDNA, one strand shown
# T4 sequence: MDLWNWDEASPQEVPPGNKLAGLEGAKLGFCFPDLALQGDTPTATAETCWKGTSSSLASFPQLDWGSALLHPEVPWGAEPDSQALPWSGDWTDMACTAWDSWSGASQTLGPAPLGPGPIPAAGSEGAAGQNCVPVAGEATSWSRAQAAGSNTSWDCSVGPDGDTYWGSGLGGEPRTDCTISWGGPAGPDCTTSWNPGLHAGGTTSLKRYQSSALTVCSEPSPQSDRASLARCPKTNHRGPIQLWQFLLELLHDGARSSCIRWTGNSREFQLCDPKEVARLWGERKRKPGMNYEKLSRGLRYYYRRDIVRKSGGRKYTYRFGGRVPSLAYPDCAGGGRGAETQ
# Procedure, shortened: as §1
# [8] = target: T5, ELF3 (Homo sapiens, UniProt P78545 1-371); details: protein: recombinant; tags: N-terminal GST; dsDNA, one strand shown
# T5 sequence: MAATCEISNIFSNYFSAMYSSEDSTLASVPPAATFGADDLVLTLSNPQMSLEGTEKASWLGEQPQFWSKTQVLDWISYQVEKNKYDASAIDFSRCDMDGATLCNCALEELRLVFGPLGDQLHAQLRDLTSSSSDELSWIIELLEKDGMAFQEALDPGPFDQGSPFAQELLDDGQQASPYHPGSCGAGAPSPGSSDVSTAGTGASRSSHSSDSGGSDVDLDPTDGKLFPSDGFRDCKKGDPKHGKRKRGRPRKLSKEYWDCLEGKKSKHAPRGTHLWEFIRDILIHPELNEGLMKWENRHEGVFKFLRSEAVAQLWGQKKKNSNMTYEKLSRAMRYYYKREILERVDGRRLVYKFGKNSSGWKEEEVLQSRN
# Procedure, shortened: as §1
# [9] = target: CRX (Homo sapiens, UniProt O43186 1-299); details: protein: recombinant; tags: N-terminal GST; dsDNA, one strand shown
# Chain of CRX (O43186 whole entry): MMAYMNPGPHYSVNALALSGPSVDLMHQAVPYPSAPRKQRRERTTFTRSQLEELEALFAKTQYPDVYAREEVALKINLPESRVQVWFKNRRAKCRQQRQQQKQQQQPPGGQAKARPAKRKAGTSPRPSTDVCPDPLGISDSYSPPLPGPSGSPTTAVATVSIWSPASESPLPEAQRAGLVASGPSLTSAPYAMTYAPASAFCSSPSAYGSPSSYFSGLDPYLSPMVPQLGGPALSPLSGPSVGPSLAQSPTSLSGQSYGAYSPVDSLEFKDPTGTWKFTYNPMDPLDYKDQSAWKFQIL
# Procedure, shortened: as §1
# [10] = target: ETV1 (Homo sapiens, UniProt P50549 1-477); details: protein: recombinant; tags: N-terminal GST; dsDNA, one strand shown
# Chain of ETV1 (P50549 whole entry): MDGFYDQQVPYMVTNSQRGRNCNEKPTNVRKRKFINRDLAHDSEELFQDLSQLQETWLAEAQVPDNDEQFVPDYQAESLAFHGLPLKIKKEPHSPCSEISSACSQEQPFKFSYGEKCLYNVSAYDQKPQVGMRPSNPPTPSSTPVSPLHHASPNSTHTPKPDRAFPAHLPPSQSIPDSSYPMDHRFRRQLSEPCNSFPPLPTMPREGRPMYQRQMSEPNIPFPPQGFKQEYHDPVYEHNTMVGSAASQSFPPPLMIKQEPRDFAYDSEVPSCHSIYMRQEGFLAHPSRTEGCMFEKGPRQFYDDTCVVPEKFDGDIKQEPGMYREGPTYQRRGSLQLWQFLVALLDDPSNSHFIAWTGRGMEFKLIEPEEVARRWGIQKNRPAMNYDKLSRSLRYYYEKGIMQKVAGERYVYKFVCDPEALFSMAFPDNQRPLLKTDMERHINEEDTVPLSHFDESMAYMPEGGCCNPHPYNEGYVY
# Procedure, shortened: as §1
# [11] = target: T6, ERF (Homo sapiens, UniProt P50548 1-548); details: protein: recombinant; tags: N-terminal GST; dsDNA, one strand shown
# T6 sequence: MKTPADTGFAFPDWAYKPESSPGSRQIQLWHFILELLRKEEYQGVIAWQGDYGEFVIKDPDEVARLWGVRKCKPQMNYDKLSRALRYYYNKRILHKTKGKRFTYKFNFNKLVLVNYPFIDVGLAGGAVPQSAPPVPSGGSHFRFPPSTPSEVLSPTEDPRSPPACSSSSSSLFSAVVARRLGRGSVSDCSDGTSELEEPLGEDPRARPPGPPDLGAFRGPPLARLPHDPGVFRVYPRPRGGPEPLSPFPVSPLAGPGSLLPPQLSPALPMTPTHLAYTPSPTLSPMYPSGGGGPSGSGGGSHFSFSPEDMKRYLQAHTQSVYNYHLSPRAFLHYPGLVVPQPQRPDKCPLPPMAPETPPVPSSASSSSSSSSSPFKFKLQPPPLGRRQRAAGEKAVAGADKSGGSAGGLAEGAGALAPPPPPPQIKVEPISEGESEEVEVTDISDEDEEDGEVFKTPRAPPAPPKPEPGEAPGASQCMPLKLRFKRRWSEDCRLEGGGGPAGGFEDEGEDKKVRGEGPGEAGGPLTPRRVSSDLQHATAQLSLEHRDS
# Procedure, shortened: as §1
# [12] = target: T7, ETV3L (Homo sapiens, UniProt Q6ZN32 1-361); details: protein: recombinant; tags: N-terminal GST; dsDNA, one strand shown
# T7 sequence: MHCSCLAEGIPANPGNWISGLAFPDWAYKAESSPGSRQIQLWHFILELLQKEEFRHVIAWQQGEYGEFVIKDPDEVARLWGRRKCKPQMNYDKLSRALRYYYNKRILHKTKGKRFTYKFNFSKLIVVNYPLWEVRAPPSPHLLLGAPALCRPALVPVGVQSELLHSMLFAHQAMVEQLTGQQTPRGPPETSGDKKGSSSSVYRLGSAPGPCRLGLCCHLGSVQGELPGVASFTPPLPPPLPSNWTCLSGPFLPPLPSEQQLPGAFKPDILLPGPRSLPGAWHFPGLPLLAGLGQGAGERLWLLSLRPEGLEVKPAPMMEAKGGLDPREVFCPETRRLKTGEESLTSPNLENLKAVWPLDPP
# Procedure, shortened: as §1
# [13] = target: T8, ETS2 (Homo sapiens, UniProt P15036 1-469); details: protein: recombinant; tags: N-terminal GST; dsDNA, one strand shown
# T8 sequence: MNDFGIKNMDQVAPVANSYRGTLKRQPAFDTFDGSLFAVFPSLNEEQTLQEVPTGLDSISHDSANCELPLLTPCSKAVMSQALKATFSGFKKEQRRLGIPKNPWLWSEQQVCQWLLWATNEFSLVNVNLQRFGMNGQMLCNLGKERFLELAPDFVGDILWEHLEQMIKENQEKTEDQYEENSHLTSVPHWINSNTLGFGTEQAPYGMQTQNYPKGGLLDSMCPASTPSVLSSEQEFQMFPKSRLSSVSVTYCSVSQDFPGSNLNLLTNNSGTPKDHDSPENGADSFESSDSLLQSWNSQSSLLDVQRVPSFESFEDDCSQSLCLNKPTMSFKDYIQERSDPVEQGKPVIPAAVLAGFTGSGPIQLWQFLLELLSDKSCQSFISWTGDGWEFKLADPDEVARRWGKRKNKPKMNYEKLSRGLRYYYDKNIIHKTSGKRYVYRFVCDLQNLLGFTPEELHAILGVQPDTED
# Procedure, shortened: as §1
# [14] = target: T9, SPDEF (Homo sapiens, UniProt O95238 1-335); details: protein: recombinant; tags: N-terminal GST; dsDNA, one strand shown
# T9 sequence: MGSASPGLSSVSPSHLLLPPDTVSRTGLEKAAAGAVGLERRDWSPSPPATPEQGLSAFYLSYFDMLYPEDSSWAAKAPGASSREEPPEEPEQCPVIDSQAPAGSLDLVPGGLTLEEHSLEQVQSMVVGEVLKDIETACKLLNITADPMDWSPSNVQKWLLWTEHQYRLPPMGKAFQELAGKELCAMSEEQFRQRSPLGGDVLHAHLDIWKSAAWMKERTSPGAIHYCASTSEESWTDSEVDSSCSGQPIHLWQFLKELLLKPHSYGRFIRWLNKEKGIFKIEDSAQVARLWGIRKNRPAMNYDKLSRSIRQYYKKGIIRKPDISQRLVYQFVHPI
# Procedure, shortened: as §1
# [15] = target: T10, ETV7 (Homo sapiens, UniProt Q9Y603 1-341); details: protein: recombinant; tags: N-terminal GST; dsDNA, one strand shown
# T10 sequence: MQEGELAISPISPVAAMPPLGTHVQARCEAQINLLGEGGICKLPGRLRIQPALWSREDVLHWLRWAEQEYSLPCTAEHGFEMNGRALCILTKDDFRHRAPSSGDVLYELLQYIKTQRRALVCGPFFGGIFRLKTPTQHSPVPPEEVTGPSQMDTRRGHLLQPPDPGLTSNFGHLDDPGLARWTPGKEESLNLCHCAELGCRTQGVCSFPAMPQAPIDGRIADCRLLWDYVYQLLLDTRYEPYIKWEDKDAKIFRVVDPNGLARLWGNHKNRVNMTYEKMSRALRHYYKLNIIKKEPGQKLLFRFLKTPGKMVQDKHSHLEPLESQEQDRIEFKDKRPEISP
# Procedure, shortened: as §1
# [16] = target: T11, ELF5 (Homo sapiens, UniProt Q9UKW6-2 1-255); details: protein: recombinant; tags: N-terminal GST; dsDNA, one strand shown
# T11 sequence: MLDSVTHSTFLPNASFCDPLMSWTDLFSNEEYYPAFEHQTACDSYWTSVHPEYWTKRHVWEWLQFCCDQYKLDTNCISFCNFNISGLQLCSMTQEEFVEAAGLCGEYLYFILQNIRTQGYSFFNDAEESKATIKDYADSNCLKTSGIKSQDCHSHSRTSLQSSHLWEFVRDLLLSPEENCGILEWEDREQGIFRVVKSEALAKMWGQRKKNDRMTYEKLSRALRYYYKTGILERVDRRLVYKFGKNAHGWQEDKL
# Procedure, shortened: as §1
# [17] = target: T12, ETV3 (Homo sapiens, UniProt P41162-2 1-143); details: protein: recombinant; tags: N-terminal GST; dsDNA, one strand shown
# T12 sequence: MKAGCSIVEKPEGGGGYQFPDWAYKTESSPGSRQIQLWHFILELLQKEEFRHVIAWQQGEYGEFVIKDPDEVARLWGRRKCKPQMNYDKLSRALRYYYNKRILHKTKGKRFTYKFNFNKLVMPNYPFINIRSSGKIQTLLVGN
# Procedure, shortened: as §1
# [18] = target: ETV6 (Homo sapiens, UniProt P41212 1-452); details: protein: recombinant; tags: N-terminal GST; dsDNA, one strand shown
# Chain of ETV6 (P41212 whole entry): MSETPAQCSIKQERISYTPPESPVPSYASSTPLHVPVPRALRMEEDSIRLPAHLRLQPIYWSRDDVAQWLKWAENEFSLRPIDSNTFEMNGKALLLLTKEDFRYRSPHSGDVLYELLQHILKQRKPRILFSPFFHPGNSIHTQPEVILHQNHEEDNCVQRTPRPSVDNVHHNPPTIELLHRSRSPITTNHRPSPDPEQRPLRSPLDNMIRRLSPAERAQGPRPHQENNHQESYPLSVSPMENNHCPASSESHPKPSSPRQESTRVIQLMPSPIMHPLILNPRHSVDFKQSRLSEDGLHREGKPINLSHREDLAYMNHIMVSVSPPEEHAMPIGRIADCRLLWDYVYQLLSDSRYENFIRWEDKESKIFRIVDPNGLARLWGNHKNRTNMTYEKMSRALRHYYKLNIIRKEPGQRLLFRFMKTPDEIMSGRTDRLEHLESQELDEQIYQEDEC
# Procedure, shortened: as §1
sequence,measurement,setting,value
TTATTG,binding signal,[1],"1.28 fold enrichment (6-mer frequency, TF over GST control)"
same,binding signal,[2],"1.32 fold enrichment (6-mer frequency, TF over GST control)"
same,binding signal,[3],"1.71 fold enrichment (6-mer frequency, TF over GST control)"
same,binding signal,[4],"1.29 fold enrichment (6-mer frequency, TF over GST control)"
same,binding signal,[5],"1.36 fold enrichment (6-mer frequency, TF over GST control)"
same,binding signal,[6],"1.43 fold enrichment (6-mer frequency, TF over GST control)"
same,binding signal,[7],"1.33 fold enrichment (6-mer frequency, TF over GST control)"
same,binding signal,[8],"1.35 fold enrichment (6-mer frequency, TF over GST control)"
same,binding signal,[9],"2.35 fold enrichment (6-mer frequency, TF over GST control)"
same,binding signal,[10],"1.24 fold enrichment (6-mer frequency, TF over GST control)"
same,binding signal,[11],"1.37 fold enrichment (6-mer frequency, TF over GST control)"
same,binding signal,[12],"1.37 fold enrichment (6-mer frequency, TF over GST control)"
same,binding signal,[13],"1.27 fold enrichment (6-mer frequency, TF over GST control)"
same,binding signal,[14],"1.21 fold enrichment (6-mer frequency, TF over GST control)"
same,binding signal,[15],"1.4 fold enrichment (6-mer frequency, TF over GST control)"
same,binding signal,[16],"1.2 fold enrichment (6-mer frequency, TF over GST control)"
same,binding signal,[17],"1.34 fold enrichment (6-mer frequency, TF over GST control)"
same,binding signal,[18],"1.27 fold enrichment (6-mer frequency, TF over GST control)"
